# Results: PubChem BioAssay (NCATS)
# Inconclusive results are not listed. Where a call stands in place of a potency, no number is given. The source holds several records for some structures; these can differ, active in one and inactive in another. Calls of active or inactive are those of the source. Calls come from the whole dose curve; as a rule, active = well fitted inhibition curve with a large enough effect; inconclusive = small, poorly fitted or top-dose-only effect; inactive = no such curve, though single readings can be large or run the other way.
# Assay: NS1 protein of Zika virus - qHTS assay to identify small molecule inhibitors in human HEK 293 cells (AID 1347053); note: nearly all actives have a fitted effect of over 55% in size
# Details: HEK293 ZIKV MR766 infection, NS1 TR-FRET, 24 h; series mostly up to 46.1 µM
# Method in brief: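 HEK 293 cells pretreated with compound for 1 h, then infected with ZIKV MR766 (MOI 0.5) for 24 h at 37 C. NS1 detected by TR-FRET with two anti-NS1 antibodies; normalized to uninfected (0%) and infected (100%) wells.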
# Potency is the fitted concentration of half-maximal effect.
row,SMILES,Potency
1,NCCS(=O)(=O)O,inactive
2,CNCCCC12CCC(c3ccccc31)c1ccccc12,20.9 µM (active)
3,COc1cc2nc(N3CCN(C(=O)C4COc5ccccc5O4)CC3)nc(N)c2cc1OC (stereo not given),inactive
4,CC(C)NCC(O)c1ccc(O)c(O)c1 (stereo not given),inactive
5,CN(C)CCC=C1c2ccccc2C=Cc2ccccc21,inactive
6,Cn1c(=O)c2[nH]cnc2n(C)c1=O,inactive
7,COC(=O)Nc1nc2ccc(C(=O)c3cccs3)cc2[nH]1,235 nM (active) and inactive
8,O=C1c2c(O)ccc(O)c2C(=O)c2c(NCCNCCO)ccc(NCCNCCO)c21,0.833 µM (active)
9,Cc1cc(C(C)(C)C)cc(C)c1CC1=NCCN1,inactive
10,COc1ccccc1OCC(O)CN1CCN(CC(=O)Nc2c(C)cccc2C)CC1 (stereo not given),inactive
11,NC12CC3CC(CC(C3)C1)C2,inactive
12,CN1CCN(CCCN2c3ccccc3Sc3ccc(Cl)cc32)CC1,23.5 µM (active) and inactive
13,CCC1(C)CC(=O)NC1=O (stereo not given),inactive
14,Clc1ccccc1C(c1ccccc1)(c1ccccc1)n1ccnc1,inactive
15,CC[N+](CC)(CC)CCOc1cccc(OCC[N+](CC)(CC)CC)c1OCC[N+](CC)(CC)CC,inactive
16,NC(=O)NO,inactive
17,NCCCCCC(=O)O,inactive
18,CCc1cccc2c3c([nH]c12)C(CC)(CC(=O)O)OCC3 (stereo not given),inactive
19,CN1C(C(=O)Nc2ccccn2)=C(O)c2ccccc2S1(=O)=O,inactive
20,Cc1cnc(C(=O)NCCc2ccc(S(=O)(=O)NC(=O)NC3CCCCC3)cc2)cn1,inactive
